Consider 36 compounds from the supplement of paper PMC9399229.

Counter-ions that a name gives are not always drawn. The full ranking holds about 1,900 compounds; the median of “relative cell viability (CellTiter-Glo), compound plus cabozantinib, relative to the cabozantinib arm (arm median 1.05; reference not stated)” is about 1.1, and the lowest 2% start at about 0.15. For the sample, the lowest values were picked, then their nearest neighbours and some compounds at random.

This assay has as its system Hep3B. As to the kind of experiment: relative cell viability (CellTiter-Glo), compound plus cabozantinib, relative to the cabozantinib arm (arm median 1.05; reference not stated) (fraction); higher = more viable cells (less growth inhibition). As to conditions: cabozantinib 2 µM; 4 days. For orientation: ATP-based viability assays read luminescence as a measure of living cells.
For `COC(=O)N[C@H](C(=O)N1CC2(CC2)C[C@H]1c1nc(-c2ccc3c(c2)C(F)(F)c2cc(-c4ccc5[nH]c([C@@H]6[C@H]7CC[C@H](C7)N6C(=O)[C@@H](NC(=O)OC)C(C)C)nc5c4)ccc2-3)c[nH]1)C(C)C` [Ledipasvir (GS5885)], the relative cell viability came out at 1. In the case of `FC(F)(F)c1ccc(CNc2ccc(Cc3c[nH]c4ncc(Cl)cc34)cn2)cn1` [Pexidartinib (PLX3397)] it was 1.07.

Consider `C[C@H]1COC2=C1C(=O)C(=O)c1c2ccc2c1CCCC2(C)C` [Cryptotanshinone], for which the relative cell viability was found to be 0.918. To `C=CC(=O)Nc1cccc(Nc2nc(Nc3ccc(N4CCN(C(C)=O)CC4)cc3OC)ncc2C(F)(F)F)c1` belongs 0.831. With `COc1nc(C)cnc1NS(=O)(=O)c1cccnc1-c1ccc(-c2nnco2)cc1` [Zibotentan (ZD4054)], the relative cell viability was determined as 1.22. Turning to `C/C(=N\NC(=S)N1CCC1)c1ccccn1`, the relative cell viability is 0.0579.

With `CC(C)(C)C(=O)Nc1ccc2c(c1)C(=O)C(=O)c1ccccc1-2`, the relative cell viability came to 0.0959. Take `CC(=O)Nc1ccccc1` [Acetanilide]: the relative cell viability was 1.07.

For `CC1=CC(=O)c2ccccc2C1=O` [Menadione], the relative cell viability stood at 1.05.

As for `C[C@H]1O[C@@H](O[C@H]2[C@@H](O)C[C@H](O[C@H]3[C@@H](O)C[C@H](O[C@H]4CC[C@@]5(C)[C@H](CC[C@@H]6[C@@H]5C[C@@H](O)[C@]5(C)[C@@H](C7=CC(=O)OC7)CC[C@]65O)C4)O[C@@H]3C)O[C@@H]2C)C[C@H](O)[C@@H]1O` [Digoxin], the relative cell viability was 0.0999. To `CO[C@H]1C[C@@H]2CC[C@@H](C)[C@@](O)(O2)C(=O)C(=O)N2CCCC[C@H]2C(=O)O[C@H]([C@H](C)C[C@@H]2CC[C@@H](OP(C)(C)=O)[C@H](OC)C2)CC(=O)[C@H](C)/C=C(\C)[C@@H](O)[C@@H](OC)C(=O)[C@H](C)C[C@H](C)/C=C/C=C/C=C/1C` [Ridaforolimus (Deforolimus, MK-8669)] belongs 1.3; to `CN/C(=N\CCSCc1nc[nH]c1C)NC#N` [Cimetidine], 0.986; to `COc1cccc2c1C(=O)c1c(O)c3c(c(O)c1C2=O)C[C@@](O)(C(C)=O)C[C@@H]3O[C@H]1C[C@H](N)[C@H](O)[C@H](C)O1` [Daunorubicin HCl], 0.0514. As to `COc1cccc2c1C(=O)c1c(O)c3c(c(O)c1C2=O)C[C@@](O)(C(=O)CO)C[C@@H]3O[C@H]1C[C@H](N)[C@H](O)[C@H](C)O1` [Doxorubicin (Adriamycin)], the relative cell viability was found to be 0.111.

Turning to `COc1cccc2c1C(=O)c1c(O)c3c(c(O)c1C2=O)C[C@@](O)(C(=O)CO)C[C@@H]3O[C@H]1C[C@H](N)[C@H](O[C@@H]2CCCCO2)[C@H](C)O1` [Pirarubicin], the relative cell viability came out at 0.178. In the case of `COc1cccc2c1C(=O)c1c(O)c3c(c(O)c1C2=O)C[C@@](O)(C(=O)CO)C[C@@H]3O[C@H]1C[C@H](N)[C@@H](O)[C@H](C)O1` [Epirubicin HCl] it was 0.045; in that of `Cc1onc(-c2ccccc2Cl)c1C(=O)N[C@@H]1C(=O)N2[C@@H]1SC(C)(C)[C@@H]2C(=O)O` [Cloxacillin Sodium], 1.1; in that of `C=C1CC[C@H](O)C/C1=C/C=C1\CCC[C@]2(C)[C@@H]([C@H](C)CCCC(C)(C)O)CC[C@@H]12` [Calcifediol], 0.993. In the case of `CC[C@H](C)C[C@H](C)CCCCCCCCC(=O)N[C@H]1C[C@@H](O)[C@@H](NCCN)NC(=O)[C@@H]2[C@@H](O)CCN2C(=O)[C@H]([C@H](O)CCN)NC(=O)[C@H]([C@H](O)[C@@H](O)c2ccc(O)cc2)NC(=O)[C@@H]2C[C@@H](O)CN2C(=O)[C@H]([C@@H](C)O)NC1=O` [Caspofungin Acetate] it was 1.1; in that of `Nc1ncnc2n[nH]c(Nc3ccc(F)cc3)c12`, 1.05. Regarding `Cc1ccc(NC(=O)c2ccc(CN3CC[C@H](N(C)C)C3)c(C(F)(F)F)c2)cc1Nc1nccc(-c2cncnc2)n1` [Bafetinib (INNO-406)], the relative cell viability is 1.05. `Cc1ccc(C(=O)Nc2ccc(CN3CCN(C)CC3)c(C(F)(F)F)c2)cc1C#Cc1cnc2[nH]ncc2c1`: the relative cell viability worked out at 0.279.

As for `Cc1ccc(C(=O)Nc2ccc(CN3CCN(C)CC3)c(C(F)(F)F)c2)cc1C#Cc1cnc2cccnn12`, the relative cell viability is 0.127.

For the compound `CC(C)(F)C[C@H](N[C@@H](c1ccc(-c2ccc(S(C)(=O)=O)cc2)cc1)C(F)(F)F)C(=O)NC1(C#N)CC1` [Odanacatib (MK-0822)], the relative cell viability is 1.15. Turning to `Cn1cc(CNCC2CCN(c3ncc(C(=O)NO)cn3)CC2)c2ccccc21`, the relative cell viability was found to be 0.121. As for `CN1CCc2c(c3ccccc3n2Cc2ccc(C(=O)NO)cc2)C1` [Tubastatin A], the relative cell viability stood at 1.16.

For the compound `CN1CCc2c(c3ccccc3n2Cc2ccc(C(=O)NO)cc2)C1` [Tubastatin A HCl], the relative cell viability worked out at 1.01. To `COc1cc(C(=O)NS(=O)(=O)c2ccccc2C)ccc1Cc1cn(C)c2ccc(NC(=O)OC3CCCC3)cc12` [Zafirlukast] belongs 0.9; to `C[C@H](NCc1ccc(OCc2cccc(F)c2)cc1)C(N)=O` [Safinamide Mesylate], 1.22; to `OC[C@H]1O[C@@H](OCCc2ccc(O)cc2)[C@H](O)[C@@H](O)[C@@H]1O` [Salidroside], 0.974. `C[C@H]1O[C@H](O[C@H]2[C@H](O)[C@@H](O)[C@@H](O[C@H]3[C@H](O)[C@@H](O)C(O)O[C@@H]3CO)O[C@@H]2CO)[C@H](O)[C@@H](O)[C@@H]1N[C@H]1C=C(CO)[C@@H](O)[C@H](O)[C@H]1O` (stereo partly specified) [Acarbose]: the relative cell viability was found to be 1.21. As to `O=C1c2c(O)ccc(O)c2C(=O)c2c(NCCNCCO)ccc(NCCNCCO)c21` [Mitoxantrone HCl], the relative cell viability is 0.0809. As for `O=C1c2cccc(O)c2C(=O)c2c(O)cc(CO)cc21` [Aloe-emodin], the relative cell viability came to 1.04.

With `O=C1c2c(O)ccc(O)c2C(=O)c2c(NCCNCCO)ccc(NCCNCCO)c21` [Mitoxantrone], the relative cell viability is 0.0306. To `COc1cc([C@@H]2c3cc4c(cc3[C@@H](O[C@@H]3O[C@@H]5CO[C@@H](c6cccs6)O[C@H]5[C@H](O)[C@H]3O)[C@H]3COC(=O)[C@H]23)OCO4)cc(OC)c1O` [Teniposide] belongs 0.104; to `COc1cc([C@@H]2c3cc4c(cc3[C@@H](O[C@@H]3O[C@@H]5CO[C@@H](C)O[C@H]5[C@H](O)[C@H]3O)[C@H]3COC(=O)[C@H]23)OCO4)cc(OC)c1O` [Etoposide], 0.923.
